# Measured values as given in the supplement of paper PMC4466140.
# Target: AgAbp1
# Assay: SPOT peptide array binding signal intensity (averaged, normalized) (arbitrary units (background-subtracted, floor 0; scale differs between SH3 domains)); higher = stronger binding of the SH3 domain to the peptide
# Summary of the method: (§1)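 Binding signal is given in arbitrary units that differ between domains and is the normalized, background-subtracted spot intensity averaged across replicates. Each GST-SH3 fusion from one of four yeast species was made in E. coli BL21(DE3), purified on glutathione Sepharose and incubated at 10 μg/ml overnight at 4°C on cellulose-bound synthetic 15-mer peptides in which cysteines were replaced by serines. Detection used anti-GST antibody, an HRP anti-mouse secondary and luminol, followed by imaging and Genespotter quantification.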
row,Binder,SPOT peptide array binding signal intensity
1,ERPKRRAPPPVPKKP,1360

# Target: AgBbc1
# Assay: as above
# Summary of the method: as §1
row,Binder,SPOT peptide array binding signal intensity
1,ERPKRRAPPPVPKKP,936

# Target: AgBem1-D1
# Assay: as above
# Summary of the method: as §1
row,Binder,SPOT peptide array binding signal intensity
1,ERPKRRAPPPVPKKP,86.5

# Target: AgBzz1-D1
# Assay: as above
# Summary of the method: as §1
row,Binder,SPOT peptide array binding signal intensity
1,ERPKRRAPPPVPKKP,1350

# Target: AgBzz1-D2
# Assay: as above
# Summary of the method: as §1
row,Binder,SPOT peptide array binding signal intensity
1,ERPKRRAPPPVPKKP,1190

# Target: AgCyk3
# Assay: as above
# Summary of the method: as §1
row,Binder,SPOT peptide array binding signal intensity
1,ERPKRRAPPPVPKKP,2

# Target: AgFus1
# Assay: as above
# Summary of the method: as §1
row,Binder,SPOT peptide array binding signal intensity
1,ERPKRRAPPPVPKKP,3.5

# Target: AgHof1
# Assay: as above
# Summary of the method: as §1
row,Binder,SPOT peptide array binding signal intensity
1,ERPKRRAPPPVPKKP,124

# Target: AgHse1
# Assay: as above
# Summary of the method: as §1
row,Binder,SPOT peptide array binding signal intensity
1,ERPKRRAPPPVPKKP,22

# Target: AgLsb1
# Assay: as above
# Summary of the method: as §1
row,Binder,SPOT peptide array binding signal intensity
1,ERPKRRAPPPVPKKP,62.5

# Target: AgLsb4
# Assay: as above
# Summary of the method: as §1
row,Binder,SPOT peptide array binding signal intensity
1,ERPKRRAPPPVPKKP,25

# Target: AgMyo5
# Assay: as above
# Summary of the method: as §1
row,Binder,SPOT peptide array binding signal intensity
1,ERPKRRAPPPVPKKP,359

# Target: AgNbp2
# Assay: as above
# Summary of the method: as §1
row,Binder,SPOT peptide array binding signal intensity
1,ERPKRRAPPPVPKKP,292

# Target: AgRvs167
# Assay: as above
# Summary of the method: as §1
row,Binder,SPOT peptide array binding signal intensity
1,ERPKRRAPPPVPKKP,1.83

# Target: AgSho1
# Assay: as above
# Summary of the method: as §1
row,Binder,SPOT peptide array binding signal intensity
1,ERPKRRAPPPVPKKP,83

# Target: AgSla1-D1-D2
# Assay: as above
# Summary of the method: as §1
row,Binder,SPOT peptide array binding signal intensity
1,ERPKRRAPPPVPKKP,7

# Target: AgSla1-D3
# Assay: as above
# Summary of the method: as §1
row,Binder,SPOT peptide array binding signal intensity
1,ERPKRRAPPPVPKKP,140

# Target: CaAbp1-D1
# Assay: as above
# Summary of the method: as §1
row,Binder,SPOT peptide array binding signal intensity
1,ERPKRRAPPPVPKKP,1770

# Target: CaAbp1-D2
# Assay: as above
# Summary of the method: as §1
row,Binder,SPOT peptide array binding signal intensity
1,ERPKRRAPPPVPKKP,1480

# Target: CaBbc1
# Assay: as above
# Summary of the method: as §1
row,Binder,SPOT peptide array binding signal intensity
1,ERPKRRAPPPVPKKP,1090

# Target: CaBem1-D1
# Assay: as above
# Summary of the method: as §1
row,Binder,SPOT peptide array binding signal intensity
1,ERPKRRAPPPVPKKP,42.5

# Target: CaBzz1-D1
# Assay: as above
# Summary of the method: as §1
row,Binder,SPOT peptide array binding signal intensity
1,ERPKRRAPPPVPKKP,6780

# Target: CaBzz1-D2
# Assay: as above
# Summary of the method: as §1
row,Binder,SPOT peptide array binding signal intensity
1,ERPKRRAPPPVPKKP,3000

# Target: CaCyk3
# Assay: as above
# Summary of the method: as §1
row,Binder,SPOT peptide array binding signal intensity
1,ERPKRRAPPPVPKKP,29

# Target: CaFus1
# Assay: as above
# Summary of the method: as §1
row,Binder,SPOT peptide array binding signal intensity
1,ERPKRRAPPPVPKKP,30

# Target: CaHof1
# Assay: as above
# Summary of the method: as §1
row,Binder,SPOT peptide array binding signal intensity
1,ERPKRRAPPPVPKKP,0.5

# Target: CaHse1
# Assay: as above
# Summary of the method: as §1
row,Binder,SPOT peptide array binding signal intensity
1,ERPKRRAPPPVPKKP,24.8

# Target: CaLsb1
# Assay: as above
# Summary of the method: as §1
row,Binder,SPOT peptide array binding signal intensity
1,ERPKRRAPPPVPKKP,≤ 0

# Target: CaLsb4
# Assay: as above
# Summary of the method: as §1
row,Binder,SPOT peptide array binding signal intensity
1,ERPKRRAPPPVPKKP,243

# Target: CaMyo5
# Assay: as above
# Summary of the method: as §1
row,Binder,SPOT peptide array binding signal intensity
1,ERPKRRAPPPVPKKP,4.5

# Target: CaNbp2
# Assay: as above
# Summary of the method: as §1
row,Binder,SPOT peptide array binding signal intensity
1,ERPKRRAPPPVPKKP,814

# Target: CaRvs167
# Assay: as above
# Summary of the method: as §1
row,Binder,SPOT peptide array binding signal intensity
1,ERPKRRAPPPVPKKP,16.7

# Target: CaRvs167-3
# Assay: as above
# Summary of the method: as §1
row,Binder,SPOT peptide array binding signal intensity
1,ERPKRRAPPPVPKKP,0.75

# Target: CaSho1
# Assay: as above
# Summary of the method: as §1
row,Binder,SPOT peptide array binding signal intensity
1,ERPKRRAPPPVPKKP,6

# Target: CaSla1-D1-D2
# Assay: as above
# Summary of the method: as §1
row,Binder,SPOT peptide array binding signal intensity
1,ERPKRRAPPPVPKKP,2360

# Target: CaSla1-D3
# Assay: as above
# Summary of the method: as §1
row,Binder,SPOT peptide array binding signal intensity
1,ERPKRRAPPPVPKKP,698

# Target: ScAbp1
# Assay: as above
# Summary of the method: as §1
row,Binder,SPOT peptide array binding signal intensity
1,ERPKRRAPPPVPKKP,2010

# Target: ScBbc1
# Assay: as above
# Summary of the method: as §1
row,Binder,SPOT peptide array binding signal intensity
1,ERPKRRAPPPVPKKP,460

# Target: ScBem1-D1
# Assay: as above
# Summary of the method: as §1
row,Binder,SPOT peptide array binding signal intensity
1,ERPKRRAPPPVPKKP,4

# Target: ScBzz1-D1
# Assay: as above
# Summary of the method: as §1
row,Binder,SPOT peptide array binding signal intensity
1,ERPKRRAPPPVPKKP,2120

# Target: ScBzz1-D2
# Assay: as above
# Summary of the method: as §1
row,Binder,SPOT peptide array binding signal intensity
1,ERPKRRAPPPVPKKP,66

# Target: ScCyk3
# Assay: as above
# Summary of the method: as §1
row,Binder,SPOT peptide array binding signal intensity
1,ERPKRRAPPPVPKKP,2.5

# Target: ScFus1
# Assay: as above
# Summary of the method: as §1
row,Binder,SPOT peptide array binding signal intensity
1,ERPKRRAPPPVPKKP,6

# Target: ScHof1
# Assay: as above
# Summary of the method: as §1
row,Binder,SPOT peptide array binding signal intensity
1,ERPKRRAPPPVPKKP,≤ 0

# Target: ScHse1
# Assay: as above
# Summary of the method: as §1
row,Binder,SPOT peptide array binding signal intensity
1,ERPKRRAPPPVPKKP,≤ 0

# Target: ScLsb1
# Assay: as above
# Summary of the method: as §1
row,Binder,SPOT peptide array binding signal intensity
1,ERPKRRAPPPVPKKP,101

# Target: ScLsb2
# Assay: as above
# Summary of the method: as §1
row,Binder,SPOT peptide array binding signal intensity
1,ERPKRRAPPPVPKKP,70

# Target: ScLsb3
# Assay: as above
# Summary of the method: as §1
row,Binder,SPOT peptide array binding signal intensity
1,ERPKRRAPPPVPKKP,608

# Target: ScLsb4
# Assay: as above
# Summary of the method: as §1
row,Binder,SPOT peptide array binding signal intensity
1,ERPKRRAPPPVPKKP,10

# Target: ScMyo3
# Assay: as above
# Summary of the method: as §1
row,Binder,SPOT peptide array binding signal intensity
1,ERPKRRAPPPVPKKP,1180

# Target: ScMyo5
# Assay: as above
# Summary of the method: as §1
row,Binder,SPOT peptide array binding signal intensity
1,ERPKRRAPPPVPKKP,959

# Target: ScNbp2
# Assay: as above
# Summary of the method: as §1
row,Binder,SPOT peptide array binding signal intensity
1,ERPKRRAPPPVPKKP,577

# Target: ScPex13
# Assay: as above
# Summary of the method: as §1
row,Binder,SPOT peptide array binding signal intensity
1,ERPKRRAPPPVPKKP,257

# Target: ScRvs167
# Assay: as above
# Summary of the method: as §1
row,Binder,SPOT peptide array binding signal intensity
1,ERPKRRAPPPVPKKP,151

# Target: ScSho1
# Assay: as above
# Summary of the method: as §1
row,Binder,SPOT peptide array binding signal intensity
1,ERPKRRAPPPVPKKP,166

# Target: ScSla1-D1-D2
# Assay: as above
# Summary of the method: as §1
row,Binder,SPOT peptide array binding signal intensity
1,ERPKRRAPPPVPKKP,1960

# Target: ScSla1-D3
# Assay: as above
# Summary of the method: as §1
row,Binder,SPOT peptide array binding signal intensity
1,ERPKRRAPPPVPKKP,691

# Target: SpAbp1-D1
# Assay: as above
# Summary of the method: as §1
row,Binder,SPOT peptide array binding signal intensity
1,ERPKRRAPPPVPKKP,280

# Target: SpBbc1
# Assay: as above
# Summary of the method: as §1
row,Binder,SPOT peptide array binding signal intensity
1,ERPKRRAPPPVPKKP,76

# Target: SpBzz1-D1
# Assay: as above
# Summary of the method: as §1
row,Binder,SPOT peptide array binding signal intensity
1,ERPKRRAPPPVPKKP,1460

# Target: SpBzz1-D2
# Assay: as above
# Summary of the method: as §1
row,Binder,SPOT peptide array binding signal intensity
1,ERPKRRAPPPVPKKP,40.2

# Target: SpCyk3
# Assay: as above
# Summary of the method: as §1
row,Binder,SPOT peptide array binding signal intensity
1,ERPKRRAPPPVPKKP,1

# Target: SpHof1
# Assay: as above
# Summary of the method: as §1
row,Binder,SPOT peptide array binding signal intensity
1,ERPKRRAPPPVPKKP,112

# Target: SpHof1-2
# Assay: as above
# Summary of the method: as §1
row,Binder,SPOT peptide array binding signal intensity
1,ERPKRRAPPPVPKKP,12

# Target: SpHof1-3
# Assay: as above
# Summary of the method: as §1
row,Binder,SPOT peptide array binding signal intensity
1,ERPKRRAPPPVPKKP,122

# Target: SpHse1
# Assay: as above
# Summary of the method: as §1
row,Binder,SPOT peptide array binding signal intensity
1,ERPKRRAPPPVPKKP,43.2

# Target: SpLsb1
# Assay: as above
# Summary of the method: as §1
row,Binder,SPOT peptide array binding signal intensity
1,ERPKRRAPPPVPKKP,302

# Target: SpLsb4
# Assay: as above
# Summary of the method: as §1
row,Binder,SPOT peptide array binding signal intensity
1,ERPKRRAPPPVPKKP,489

# Target: SpMyo1
# Assay: as above
# Summary of the method: as §1
row,Binder,SPOT peptide array binding signal intensity
1,ERPKRRAPPPVPKKP,1100

# Target: SpNbp2
# Assay: as above
# Summary of the method: as §1
row,Binder,SPOT peptide array binding signal intensity
1,ERPKRRAPPPVPKKP,10

# Target: SpPex13
# Assay: as above
# Summary of the method: as §1
row,Binder,SPOT peptide array binding signal intensity
1,ERPKRRAPPPVPKKP,15

# Target: SpRvs167
# Assay: as above
# Summary of the method: as §1
row,Binder,SPOT peptide array binding signal intensity
1,ERPKRRAPPPVPKKP,175

# Target: SpSla1-D1-D2
# Assay: as above
# Summary of the method: as §1
row,Binder,SPOT peptide array binding signal intensity
1,ERPKRRAPPPVPKKP,215

# Target: SpSla1-D3
# Assay: as above
# Summary of the method: as §1
row,Binder,SPOT peptide array binding signal intensity
1,ERPKRRAPPPVPKKP,≤ 0
